Experiment [1] is described as follows: qHTS assay for small molecules that induce genotoxicity in human embryonic kidney cells expressing luciferase-tagged ATAD5 (AID 651632). Further: nearly all actives have a fitted effect of over 15% in size. In short, it runs like this:
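Increased luciferase signal from ATAD5-tagged reporter cells indicates DNA-damage-driven ATAD5 induction. HEK293T cells are treated for 16 hr at 37C before detection with Amplite.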
On the technique in general: Quantitative high-throughput screening tests each substance at several concentrations.

Experiment [2] is described as follows: qHTS assay for small molecule agonists of the p53 signaling pathway - cell viability (AID 651633; calls by dose curve; further: nearly all actives have a fitted effect of over 30% in size; further: potency means the concentration at half of the fitted maximal effect). The gist of the method:
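p53RE-bla cells, seeded at 4,000 per well and rested 5 h at 37 C/5% CO2, received compounds in DMSO for 16 h at 37 C. CellTiter-Glo was then added, and luminescence was read after 30 min at room temperature to gauge cytotoxicity.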

Experiment [3] is described as follows: qHTS assay for small molecule disruptors of the mitochondrial membrane potential - cell viability (AID 720634; calls by dose curve; further: nearly all actives have a fitted effect of over 20% in size; further: potency means the concentration at half of the fitted maximal effect). In short, it runs like this: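 After overnight attachment at 37 C, HepG2 cells received compound or DMSO vehicle for 1 hr. Viability is then taken from ATP-driven luminescence following a 30 min room-temperature CellTiter-Glo step.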
A short description of experiment [4]: qHTS assay to test for compound auto fluorescence at 590 nm (red) in HepG2 cells (AID 720674). In short, it runs like this: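 Rose Bengal sodium served as the red fluorophore standard. HepG2 monolayers (overnight attachment, MEM with 10% FBS) were exposed to test compounds for 1 hr at 37 C and read at Ex 540/Em 590 nm.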
Experiment [5] in a line: qHTS assay to test for compound auto fluorescence at 535 nm (green) in HepG2 cells (AID 720675).
Experiment [6] is described as follows: qHTS assay to test for compound auto fluorescence at 460 nm (blue) in HEK293 cells (AID 720678). In short, it runs like this:
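Blue read-out at excitation 405 nm and emission 460 nm follows overnight compound exposure of HEK293 cells at 37C in 5% CO2. Activity is given as auto fluorescence equivalency to triamterene.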

A short description of experiment [7]: qHTS assay to test for compound auto fluorescence at 590 nm (red) in HEK293 cells (AID 720679). The gist of the method:
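Red channel, Ex/Em 540/590nm; signal expressed as equivalency to Rose Bengal sodium. HEK293, 2,000 cells/well, 10% dialyzed FBS; 23 nL compound pinned after 4-5 hr attachment; overnight 37C/5% CO2 before reading.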

A short description of experiment [8]: qHTS assay to test for compound auto fluorescence at 535 nm (green) in HEK293 cells (AID 720680).
Experiment [9] in a line: qHTS assay to test for compound auto fluorescence at 460 nm (blue) in HEK293 cell free culture (AID 720681). The gist of the method: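 Test compounds were pinned into cell-free culture medium (DMEM with 10% FBS) and fluorescence was read directly at Ex/Em 405/460 nm. Signals were expressed as fluorescence equivalents of triamterene, with DMSO vehicle as control.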
A short description of experiment [10]: qHTS assay to test for compound auto fluorescence at 535 nm (green) in HEK293 cell free culture (AID 720682). In short, it runs like this: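 Cell-free medium (DMEM, 10% FBS) receives compound or DMSO by pintool. Plate read directly at Ex 485/Em 535 nm. Signal converted to fluorescein equivalency.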
Experiment [11] in a line: qHTS assay to test for compound auto fluorescence at 590 nm (red) in HEK293 cell free culture (AID 720683). The gist of the method: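 Tox21 10K library compounds were pinned into cell-free DMEM with 10% FBS and fluorescence was read at excitation 540 nm. Activity is expressed as Rose Bengal sodium equivalency.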
Experiment [12] is described as follows: qHTS assay to test for compound auto fluorescence at 590 nm (red) in HepG2 cell free culture (AID 720684). In short, it runs like this: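 Measured in medium alone (MEM containing 10% FBS) following pintool addition of compound; emission at 590 nm with 540 nm excitation, referenced to Rose Bengal sodium.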
A short description of experiment [13]: qHTS assay to test for compound auto fluorescence at 460 nm (blue) in HepG2 cell free culture (AID 720685). The gist of the method: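 Compound (23 nL) or DMSO pinned into cell-free MEM with 10% FBS; blue fluorescence read at 405/460 nm excitation/emission, expressed as auto-fluorescence equivalency to triamterene.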
Experiment [14] is described as follows: qHTS assay to test for compound auto fluorescence at 535 nm (green) in HepG2 cell free culture (AID 720686).
The nature of experiment [15]: qHTS assay to test for compound auto fluorescence at 460 nm (blue) in HepG2 cells (AID 720687). In short, it runs like this: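 Cells (2,000/well in MEM with 10% FBS) attached overnight at 37 C, then were exposed to compound or DMSO for 1 hr at 37 C, 5% CO2. Fluorescence read at Ex/Em 405/460 nm, expressed as triamterene-equivalent signal.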
In experiment [16] the target is Glucocorticoid receptor (Homo sapiens) (UniProt P04150). Kind of experiment: qHTS assay to identify small molecule agonists of the glucocorticoid receptor (GR) signaling pathway (AID 720691; active means well fitted activation curve with a large enough effect in the signal ratio in the repeat runs, not every such curve was filed as active; the % refers to the signal ratio; further: potency means the concentration at half of the fitted maximal effect). The gist of the method:
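Agonist mode in a HeLa line carrying a GRE-controlled beta-lactamase reporter. Compounds act for 18 h at 37 C before a 2 h room-temperature FRET substrate step and fluorescence reading.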

Experiment [17] shares this target. Kind of experiment: qHTS assay to identify small molecule antagonists of the glucocorticoid receptor (GR) signaling pathway (AID 720692; active means well fitted inhibition curve with a large enough effect in the signal ratio in the repeat runs, not every such curve was filed as active; the % refers to the signal ratio). The gist of the method: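 Cells plated, rested 4 h at 37 C/5% CO2; compounds in DMSO pin-transferred; dexamethasone added to 5 nM final; 18 h at 37 C; B/G FRET substrate added, 2 h room temperature; fluorescence measured.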

Experiment [18] can be described thus: qHTS assay for small molecule disruptors of the mitochondrial membrane potential (AID 720635). Further: potency means the concentration at half of the fitted maximal effect. The gist of the method: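 HepG2 cells (2,000/well) attached overnight at 37C, then took compound for 1 hr at 37C, 5% CO2. Mito-MPS dye was added for 30 min; fluorescence was read at 490/535 nm (monomers) and 540/590 nm (aggregates).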
A short description of experiment [19]: qHTS assay for small molecules that induce genotoxicity in human embryonic kidney cells expressing luciferase-tagged ATAD5 - cell viability (AID 651634; calls by dose curve; further: nearly all actives have a fitted effect of over 25% in size). The gist of the method:
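Cytotoxicity counterscreen in HEK293T cells bearing an ATAD5-luciferase reporter: live-cell protease activity measured by CellTiter-Fluor fluorescence after 15.5 hr compound exposure.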

Values joined by “and” are separate entries in the source; they are usually repeats but may differ in a detail not shown here. Identical values can stand only once. Inconclusive results are not listed. Where a structure was tested more than once in an assay, its records may differ in their call. Active and inactive are the calls of the source. Unless noted, the call rests on the fitted dose curve; in most records, active means well fitted curve in the direction sought with a large enough effect in the repeat runs; inconclusive means weak or mixed curves; inactive means no such curve, though single readings can be large; an effect the other way counts as inactive or inconclusive.

Sequence of Glucocorticoid receptor (Homo sapiens) (P04150 whole entry, looked up): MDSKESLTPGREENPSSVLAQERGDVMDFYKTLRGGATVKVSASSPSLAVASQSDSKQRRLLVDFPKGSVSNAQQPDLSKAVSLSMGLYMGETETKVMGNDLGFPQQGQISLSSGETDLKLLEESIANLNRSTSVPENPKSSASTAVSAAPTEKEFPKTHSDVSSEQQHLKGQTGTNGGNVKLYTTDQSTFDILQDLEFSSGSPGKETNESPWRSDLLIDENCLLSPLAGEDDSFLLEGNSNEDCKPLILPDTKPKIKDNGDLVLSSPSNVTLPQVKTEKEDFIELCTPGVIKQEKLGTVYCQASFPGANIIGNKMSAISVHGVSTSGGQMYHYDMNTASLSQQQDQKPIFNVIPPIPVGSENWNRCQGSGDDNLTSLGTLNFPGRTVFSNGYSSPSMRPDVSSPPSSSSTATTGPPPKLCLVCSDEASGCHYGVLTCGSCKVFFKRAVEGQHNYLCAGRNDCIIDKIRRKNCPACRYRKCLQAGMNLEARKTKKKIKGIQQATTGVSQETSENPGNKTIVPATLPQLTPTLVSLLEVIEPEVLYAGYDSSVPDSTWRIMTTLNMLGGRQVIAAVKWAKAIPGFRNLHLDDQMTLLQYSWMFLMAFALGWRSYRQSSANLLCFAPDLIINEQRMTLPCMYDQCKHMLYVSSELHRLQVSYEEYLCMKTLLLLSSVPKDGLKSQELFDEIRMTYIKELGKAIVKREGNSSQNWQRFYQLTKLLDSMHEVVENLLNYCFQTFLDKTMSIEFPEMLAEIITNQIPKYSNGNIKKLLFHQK

With `NC12CC3CC(CC(C3)C1)C2`, the Potency entry in [1], in [2], in experiment [3], in [5], in experiment [6] and in experiment [8] was “inactive” in each case. For the same compound, the Potency result in [9], in experiment [10], in experiment [13], in experiment [14], in experiment [15] and in experiment [16] was “inactive” throughout. The Potency entry in [17] is “inactive”. The compound was classed as inactive in experiment [4], in experiment [7], in [11] and in experiment [12].

As for `c1ccc2c(c1)-c1cccc3c1c-2cc1ccccc13`, the Potency in [3] was 17.2 µM (active); in experiment [18] it was 13.4 µM (active) and 13.7 µM (active); in [16], 21.4 µM [fluorescent] (active) and 49 µM [fluorescent] (active). The compound was called inactive in experiment [4], in [7], in [11] and in experiment [12]. Besides, the Potency result in [5], in experiment [6], in [8], in [9], in experiment [10] and in experiment [13] was “inactive” in each case. The Potency entry in experiment [14] and in experiment [15] was “inactive” in each case.

Regarding `CC(=O)O[C@]1(C(C)=O)CC[C@H]2[C@@H]3C[C@H](C)C4=CC(=O)CC[C@]4(C)[C@H]3CC[C@@]21C`, the Potency result in [2], in experiment [19], in [3], in experiment [5], in experiment [6] and in experiment [8] was “inactive” throughout. Moreover, the Potency entry in [9], in [10], in [13], in experiment [14] and in experiment [15] was “inactive” in each case. The outcome in [4], in [7], in experiment [11] and in experiment [12] was inactive. The Potency in experiment [16] is 37.9 nM (active) and 21.9 nM (active).

For `CCC(=O)/C=C/C1C(C)=CCCC1(C)C` (stereo not given), the Potency result in [1], in [2], in experiment [3], in experiment [5], in experiment [8] and in [9] was “inactive” in each case. Also, the Potency entry in [10], in experiment [13], in experiment [14], in [15], in experiment [16] and in experiment [17] was “inactive” in each case. Besides, in experiment [18], the Potency was 27.3 µM (active). The compound was classed as inactive in [4], in experiment [7], in experiment [11] and in experiment [12].

In the case of `CC(COc1ccccc1)N(CCCl)Cc1ccccc1` (stereo not given), the Potency result in experiment [3], in [5], in [8], in experiment [9], in experiment [10] and in experiment [13] was “inactive” in each case. The Potency result in experiment [14], in [15] and in [16] was “inactive” in each case. Besides, in experiment [18], the Potency entry was “inactive and 43.7 µM (active) and 43.3 µM (active)”. The compound was classed as inactive in experiment [4] and in [11].

As to `Cc1c(O)cccc1C(=O)N[C@@H](CSc1ccccc1)[C@H](O)CN1C[C@H]2CCCC[C@H]2C[C@H]1C(=O)NC(C)(C)C`, the Potency in experiment [2] is 21.1 µM (active); in experiment [18] it was 10.6 µM (active) and 7.49 µM (active). Moreover, the Potency entry in [3], in experiment [5], in experiment [8], in experiment [9], in [10] and in experiment [13] was “inactive” throughout. Further, the Potency result in experiment [14] is “inactive”. Further, the result in experiment [4], in [7], in experiment [11] and in experiment [12] was inactive.

For `O=C(Nc1ccccc1SSc1ccccc1NC(=O)c1ccccc1)c1ccccc1`, the Potency result in experiment [2], in [5], in experiment [8], in experiment [9], in experiment [10] and in experiment [13] was “inactive” in each case. For the same compound, the Potency entry in experiment [14] and in [15] was “inactive” each time. In addition, in [18], the Potency is 7.74 µM (active) and 15.4 µM (active). Further, the call in experiment [4], in [7] and in [11] was inactive.

In the case of `O=C1NCC2(CCN(CCc3ccccc3)CC2)O1`, the Potency entry in experiment [1], in experiment [2], in experiment [3], in experiment [5], in experiment [6] and in experiment [8] was “inactive” each time. Further, the Potency entry in experiment [9], in experiment [10], in [13], in experiment [14], in [15] and in [16] was “inactive” each time. For the same compound, in experiment [17], the Potency result was “inactive”. The compound was classed as inactive in experiment [4], in experiment [7], in [11] and in experiment [12].

Consider `O=C(Oc1ccccc1)c1ccccc1O`, for which the Potency entry in experiment [1], in [3], in [5], in experiment [6], in experiment [8] and in experiment [9] was “inactive” each time. For the same compound, the Potency result in experiment [10], in [13], in experiment [14], in [15], in experiment [16] and in experiment [17] was “inactive” in each case. The Potency result in experiment [18] was “inactive and 54.5 µM (active)”. The compound was classed as inactive in experiment [4], in experiment [11] and in [12].

The values are drawn from PubChem BioAssay (Tox21).
